Test results taken from PubChem BioAssay (NCI).
Compounds without any hit were thinned out: in the full panel of roughly 83,000, 20% have a hit.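 Results are percent growth after 48 hours of single-concentration exposure. 100 means growth as in untreated cells, lower positive values show inhibition; negative values down to -100 show cell death.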 Values without a mark were called inactive. The source made the active and inactive calls. Rule for the calls: active = growth percent below 10; inactive = the rest.

Assays:
Experiment in all cases: NCI-60 one-dose screen, 48 h (100 = growth as untreated, 0 = no growth, -100 = all killed)
Settings in all cases: 10 µM unless noted
DU-145 prostate = system: DU-145 prostate
K-562 leukemia = system: K-562 leukemia
MALME-3M melanoma = system: MALME-3M melanoma
MDA-MB-231 breast = system: MDA-MB-231 breast
RXF 393 renal = system: RXF 393 renal
SF-268 CNS = system: SF-268 CNS
SF-295 CNS = system: SF-295 CNS
SF-539 CNS = system: SF-539 CNS
UACC-257 melanoma = system: UACC-257 melanoma
M14 melanoma = system: M14 melanoma
HCT-15 colon = system: HCT-15 colon
HT29 colon = system: HT29 colon
SNB-75 CNS = system: SNB-75 CNS
SNB-19 CNS = system: SNB-19 CNS
PC-3 prostate = system: PC-3 prostate
SK-MEL-5 melanoma = system: SK-MEL-5 melanoma
UACC-62 melanoma = system: UACC-62 melanoma
LOX IMVI melanoma = system: LOX IMVI melanoma
SK-MEL-28 melanoma = system: SK-MEL-28 melanoma
U251 CNS = system: U251 CNS

Structure (SMILES) | growth (DU-145 prostate) | growth (K-562 leukemia) | growth (MALME-3M melanoma) | growth (MDA-MB-231 breast) | growth (RXF 393 renal) | growth (SF-268 CNS) | growth (SF-295 CNS) | growth (SF-539 CNS) | growth (UACC-257 melanoma) | growth (M14 melanoma) | growth (HCT-15 colon) | growth (HT29 colon) | growth (SNB-75 CNS) | growth (SNB-19 CNS) | growth (PC-3 prostate) | growth (SK-MEL-5 melanoma) | growth (UACC-62 melanoma) | growth (LOX IMVI melanoma) | growth (SK-MEL-28 melanoma) | growth (U251 CNS)
COc1cnc2c(c1)C(=O)c1c-2n(CCCCl)c(=O)c2ccncc12 | 76% | 38.7% | 103% | 81.4% | 81% | 57.6% | 36.6% | 56.1% | 70% | 67.5% | 75.5% | 49.5% | 55.6% | 55.4% | 54% | 34.3% | 23.7% | 33.8% | 99.3% | –
O=c1nc(-c2ccccc2)c2cc(-c3ccc(C(F)(F)F)nc3)ccc2[nH]1 | 103% | 103% | 111% | 91.9% | 105% | 98.1% | 103% | 93.2% | 109% | 98.6% | 97.8% | 111% | 117% | 101% | 96.2% | – | 97.3% | 93.1% | 108% | 105%
C=C(C)[C@@H]1CCC[C@]2(C(=O)O)CC[C@]3(C)[C@@H](CC[C@@H]4[C@@]5(C)C/C(=C/c6ccncc6)C(=O)C(C)(C)[C@@H]5CC[C@]43C)[C@@H]12 | 32.9% | 13.7% | 72% | 12.2% | 34.4% | 52.1% | 27.2% | 26.3% | 57.9% | 45.8% | 5.49% (active) | 14.8% | 52.6% | 46.1% | 27.4% | 10.6% | 26.8% | -9.49% (active) | 48.4% | –
CN(C)CCCC1(c2ccc(F)cc2)OCc2cc(-c3ccc4cc[nH]c4c3)ccc21 (stereo not given) | 35.7% | -20.1% (active) | 11% | 16% | 45.8% | 54% | 74.5% | 67.8% | 79.1% | -56.8% (active) | 25.8% | 4.73% (active) | 33.8% | 69.2% | 43.5% | 56.6% | 56.9% | -83.4% (active) | 64.1% | –
COc1cc(/C=C/C(=O)c2ccc(-n3cc(CN4CCN(c5cc6c(cc5F)c(=O)c(C(=O)O)cn6C5CC5)CC4)nn3)cc2)ccc1O | 77.5% | 40.5% | 94.5% | 73.6% | 70.9% | 56.4% | 80.2% | 60.1% | 87.7% | 79% | 71.7% | 53.3% | 89.2% | 53.8% | 74% | – | 61.2% | 36.9% | 95.8% | 34.3%
Cc1ccc(-c2nc(-c3cn(C)c4ncccc34)cs2)cc1 | -56.4% [100 µM] (active) | 10.3% [100 µM] | -40% [100 µM] (active) | -14.6% [100 µM] (active) | -37.8% [100 µM] (active) | 2.72% [100 µM] (active) | -42.2% [100 µM] (active) | -79% [100 µM] (active) | -7.24% [100 µM] (active) | -63.7% [100 µM] (active) | -18% [100 µM] (active) | -68.1% [100 µM] (active) | -40.2% [100 µM] (active) | -21.1% [100 µM] (active) | -20.6% [100 µM] (active) | – | -50.3% [100 µM] (active) | -41% [100 µM] (active) | – | –
CCO/C=N/C1=C(C#N)C(c2ccc(F)cc2)c2sc3c(F)cccc3c2O1 (stereo not given) | 62.4% | 23.5% | 57.6% | 51% | 33.3% | 50.3% | 22% | 28.9% | 60.2% | 29.8% | 26% | 56.8% | 13.4% | 33.2% | 47.9% | 35.5% | 15.2% | 36% | 60.4% | –
Cc1ccc(-c2nc(/C=C3/C(=O)Nc4ccc(F)cc43)c3ccccn23)cc1 | -23.1% (active) | 93.7% | 75.8% | 91% | 63.5% | 75.6% | 76% | 82.3% | 95.5% | 98.8% | -3.43% (active) | 17.2% | 92.2% | 95% | 68.1% | 86.7% | 74.7% | 63.8% | 103% | –
